Reference: the supplement of paper PMC5662767
Structures can show the parent of a compound that is named as a salt.

Tested on: Drosophila S2 cl14 SmoIP sensor cells
Assay: normalized SmoIP GFP fluorescence (untreated unstimulated = 0%, untreated Hh-stimulated = 100%); higher = more Smo activation sensor fluorescence
Conditions: compound concentration: 2 uM, 24 h
[1] = stimulation: Hh conditioned medium (+Hh)
[2] = stimulation: mock conditioned medium (-Hh)
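Note: flow cytometry read-out as median GFP intensity of gated cells, compounds added 30 min before Hh-conditioned or mock medium, mock-treated cells serving as unstimulated baseline.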

Compound | normalized SmoIP GFP fluorescence [1] | normalized SmoIP GFP fluorescence [2]
O=C1NC(=O)C(c2ccccc2[N+](=O)[O-])=C1Nc1ccc(O)c(Cl)c1 | 153% | -16.1%
O=C(CCCCCN1C(=O)c2cccc3cccc(c23)C1=O)NO [scriptaid] | 163% | 10.9%
CC(C)(C)c1cnc(CSc2cnc(NC(=O)C3CCNCC3)s2)o1 | 131% | 66%
CCN(CC)CC#CCOC(=O)C(O)(c1ccccc1)C1CCCCC1 (stereo not given) [oxybutynin-chloride] | 108% | -1.12%
CCN(CC)CCNC(=O)c1c(C)[nH]c(/C=C2\C(=O)Nc3ccc(F)cc32)c1C [Sunitinib-Malate-(Sutent)] | 182% | 90.8%
CN1CC(=O)N2[C@H](c3ccc4c(c3)OCO4)c3[nH]c4ccccc4c3C[C@@H]2C1=O [Tadalafil(Cialis)] | 94.8% | -0.265%
N#Cc1ccc(C(c2ccc(C#N)cc2)n2cncn2)cc1 [Letrozole] | 98.8% | -1.88%
CS(=O)(=O)c1ccc(-c2cnc(N)c(C(=O)Nc3ccccc3)n2)cc1 | 232% | 74.4%
O=C1CCc2cc(OCCCCc3nnnn3C3CCCCC3)ccc2N1 [Cilostazol] | 116% | 2.11%
COc1cc2nc(N(C)CCCNC(=O)C3CCCO3)nc(N)c2cc1OC (stereo not given) [Alfuzosin-hydrochloride] | 101% | -2.42%
CCCC(=O)OCOC(=O)C1=C(C)NC(C)=C(C(=O)OC)C1c1cccc(Cl)c1Cl (stereo not given) [cleviprex-clevidipine] | 119% | -12.9%
Cc1c(Nc2ncccc2C(=O)O)cccc1C(F)(F)F [flunixin-meglumin] | 123% | -12.6%
CC(C)[C@H](O)C(=O)N[C@@H](C)C(=O)N[C@@H]1C(=O)N(C)CCc2ccccc21 | 98.8% | 13.8%
CCN(CC)CCOC(=O)c1ccc(N)cc1 [procaine-novocaine-hcl] | 107% | -3.5%
Cc1ccc(=O)n(-c2ccccc2)c1 [pirfenidone] | 107% | -3.16%
COc1cccc(-c2cc(=O)c3ccccc3o2)c1N | 115% | 2.64%
CC(COc1ccccc1)N(CCCl)Cc1ccccc1 (stereo not given) [Phenoxybenzamine-hydrochloride] | 148% | -12.4%
Cc1cc(C#N)cc(C)c1Oc1nc(Nc2ccc(C#N)cc2)nc(N)c1Br [etravirine-tmc125] | 93.3% | -0.264%

Compound | normalized SmoIP GFP fluorescence [1] | normalized SmoIP GFP fluorescence [2]
Cc1cc(Nc2cc(N3CCN(C)CC3)nc(/C=C/c3ccccc3)n2)n[nH]1 | 136% | 23.8%
CCCCc1oc2ccccc2c1C(=O)c1cc(I)c(OCCN(CC)CC)c(I)c1 [amiodarone-hcl] | 112% | 1.69%
COc1cc2c(cc1OC)[C@@H]1Cc3ccc(OC)c(OC)c3CN1CC2 [rotundine] | 160% | 12.5%
COc1ccc2c(c1)C(=O)N(CCc1ccc(S(=O)(=O)NC(=O)NC3CCCCC3)cc1)C(=O)C2(C)C [gliquidone] | 105% | -4.01%
COc1cc(Nc2ncc(F)c(Nc3ccc4c(n3)NC(=O)C(C)(C)O4)n2)cc(OC)c1OC | 112% | -1.11%
CS(=O)(=O)Nc1ccc([N+](=O)[O-])cc1Oc1ccccc1 [nimesulide] | 109% | -4.35%
O=C(Oc1cc(S(=O)(=O)c2ccccc2)ccc1[N+](=O)[O-])c1ccc(Cl)cc1 | 146% | 7.6%
NC(=O)c1noc([C@H](CCCC2CCCCC2)CC(=O)NO)n1 | 126% | -6.97%
CC(C)(Cc1ccc2ccccc2c1)NC[C@@H](O)COc1cccc(Cl)c1C#N | 157% | 12.8%
O=S(=O)(NCCNC/C=C/c1ccc(Br)cc1)c1cccc2cnccc12 [H-89-dihydrochloride] | 105% | 5.45%
O=C(O)c1ccc(N2C(=O)/C(=C\c3ccc(-c4ccc([N+](=O)[O-])cc4)o3)C=C2c2ccccc2)cc1 [4e1rcat] | 105% | -0.265%
CN(C)Cc1cccc(N/C(=C2\C(=O)Nc3cc(C(N)=O)ccc32)c2ccccc2)c1 | 103% | -1.88%
C[C@@H]1CCN(C(=O)CC#N)C[C@@H]1N(C)c1ncnc2[nH]ccc12 | 105% | -0.889%
O=C(/C=C/c1cccc(S(=O)(=O)Nc2ccccc2)c1)NO [Belinostat] | 189% | 54.6%
Cc1cccc(CC(=O)N2CCc3c2ccc(-c2cn(C)c4ncnc(N)c24)c3F)n1 | 102% | -1.63%
CCOC(=O)c1ccc(OC(=O)CCCCCNC(=N)N)cc1 [gabexate-mesylate] | 120% | -12.6%
O=C(NS(=O)(=O)c1ccc(Br)s1)c1ccc(Cl)cc1Cl [tasisulam] | 104% | -4.01%
